Results on 3 molecules are retold here after PubChem BioAssay (EPA / NIEHS).

The structures appear in SMILES notation. Values joined by “and” are separate entries in the source; they are usually repeats but may differ in a detail not shown here. Equal values may be shown once. The source holds several records for some structures; these can differ, active in one and inactive in another. Active and inactive are the calls of the source. The calls were made as follows: active = hit-call score of the fitted dose curve at least 0.9, where 1 is the maximum; inactive = score below 0.9.

Test [1] is described as follows: ATG_CRE_CIS: Attagene CIS-FACTORIAL HepG2 Assay for human cAMP Responsive Element (CRE) binding protein 3 (AID 2282926). The following applies: HepG2 CRE cis-reporter, Attagene multiplexed mRNA; actives raise or lower the signal. In a few lines: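 Endogenous transcription factor activity read via CRE-regulated reporter transcripts in transfected HepG2 cells. After 24 h exposure, RNA was reverse-transcribed, amplified, fluorescently labelled and sized by capillary electrophoresis; gain or loss fitted against DMSO.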

Test [2] in a line: ATG_CMV_CIS: Attagene CIS-FACTORIAL HepG2 Assay for human CMV (Internal Marker) (AID 2282928).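 Also: endpoint acts as a background internal control marker rather than a target.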 The following applies: HepG2 CMV promoter reporter, transcription factor profiling; actives raise or lower the signal. In a few lines:
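Readout: fluorescent reporter cDNA fragments separated by capillary electrophoresis after RT-PCR and HpaI cut. Cells: HepG2 carrying transfected cis-promoter reporter constructs, dosed 24 h. Endpoint serves as background internal-marker control, fit bidirectionally versus DMSO.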

A short description of test [3]: ATG_DR4_LXR_CIS: Attagene CIS-FACTORIAL HepG2 Assay for human Liver X Receptor (LXR), DR4 submotif (AID 2282929). The following applies: HepG2 Attagene DR4 cis-reporter, mRNA transcription; actives raise or lower the signal. In a few lines: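 HepG2, transient MRTU transfection, cis-element (DR4) promoter; 24 h compound exposure; total RNA → oligo(dT) RT → PCR → 6-FAM primer extension → HpaI cut → CE. Gain/loss vs DMSO, bidirectional fit.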

The target in test [4] is Aryl hydrocarbon receptor (Homo sapiens) (UniProt P35869). As to the kind of experiment: ATG_Ahr_CIS: Attagene CIS-FACTORIAL HepG2 Assay for human Aryl Hydrocarbon Receptor (Ahr) (AID 2282930). As to conditions: HepG2 AhR cis-factorial reporter transcription; actives raise or lower the signal. In a few lines:
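HepG2 cells transiently transfected with cis-element-driven multiplexed reporter units; endogenous AhR activity read as reporter mRNA 24 h after dosing, via RT-PCR, 6-FAM labelling, HpaI digestion and capillary electrophoresis. Bidirectional fit relative to DMSO.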

Test [5] in a line: ATG_AP_1_CIS: Attagene CIS-FACTORIAL HepG2 Assay for human Activator Protein 1 (AP-1) (AID 2282931). The following applies: HepG2 Attagene cis-factorial AP-1 reporter mRNA; actives raise or lower the signal. The essentials: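 Transient MRTU transfection of HepG2 → 24 h chemical treatment → RNA isolation, RT-PCR, 6-FAM labelling, HpaI digest → capillary electrophoresis. Fit: bidirectional, DMSO negative control.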

Test [6] is described as follows: ATG_AP_2_CIS: Attagene CIS-FACTORIAL HepG2 Assay for human Activator Protein 2 (AP-2) (AID 2282932). The following applies: HepG2 AP-2 cis-reporter, Attagene transcription factor profiling; actives raise or lower the signal. In a few lines: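 Read-out: fluorescent reporter mRNA via RT-PCR and capillary electrophoresis, 24 h post-dose in transiently transfected HepG2. Endogenous factors drive cis-promoter reporters; gain or loss of signal fitted bidirectionally against DMSO.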

The nature of test [7]: ATG_BRE_CIS: Attagene CIS-FACTORIAL HepG2 Assay for human Bone Morphogenetic Protein (BMP) Response Element (BRE) (AID 2282933). The following applies: HepG2 BMP response element reporter, Attagene transcription factor profiling; actives raise or lower the signal. In a few lines: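 A HepG2 multiplex reporter system measured inducible reporter mRNA 24 h post-dosing. Detection: RT-PCR, 6-FAM primer extension, HpaI digestion, capillary electrophoresis. Activity fitted bidirectionally relative to DMSO.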

Test [8] addresses Retinoic acid receptor alpha (Homo sapiens) (UniProt P10276). As to the kind of experiment: ATG_DR5_RAR_CIS: Attagene CIS-FACTORIAL HepG2 Assay for human Retinoic Acid Receptor Alpha (RARE), DR5 submotif (AID 2282934). The following applies: HepG2 Attagene cis-factorial RARE DR5 reporter, mRNA; actives raise or lower the signal. In a few lines: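 HepG2 cells transiently transfected with multiplexed reporter units; DR5 cis-element drives reporter through endogenous transcription factors. After 24 h dosing, reporter mRNA quantified by RT-PCR, fluorescent labeling, HpaI digestion and capillary electrophoresis; bidirectional fitting versus DMSO.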

Test [9] is described as follows: ATG_E_Box_CIS: Attagene CIS-FACTORIAL HepG2 Assay for human Enhancer Box (E-box) (AID 2282936). As to conditions: HepG2 E-box cis-reporter transcription, actives raise or lower the signal. The essentials:
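Transiently transfected HepG2, endogenous TF-driven reporters, 24 h dosing. Readout: RT-PCR plus capillary electrophoresis of fluorescent reporter fragments. Gain or loss of signal fitted bidirectionally against DMSO baseline.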

The nature of test [10]: ATG_M_61_CIS: Attagene CIS-FACTORIAL HepG2 Assay for M61 Transcription Factor (Internal Marker) (AID 2282937). As to conditions: HepG2 Attagene CIS-FACTORIAL M61 internal marker reporter; actives raise or lower the signal. The essentials: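 Human liver HepG2, transient MRTU transfection (cis promoter elements), 24 h compound. Total RNA → oligo(dT) RT → PCR → FAM label → HpaI → CE. Internal background marker; bidirectional fitting, DMSO = baseline.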

Test [11] in a line: ATG_EGR_CIS: Attagene CIS-FACTORIAL HepG2 Assay for human Early Growth Response 1 (EGR1) (AID 2282938). As to conditions: HepG2 Attagene CIS-FACTORIAL EGR reporter mRNA; actives raise or lower the signal. In a few lines:
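Transient transfection of human HepG2 with multiple cis-regulated reporter units, chemical exposure 24 h, total RNA isolated. Reverse transcription, PCR, fluorescent labelling and capillary electrophoresis quantify reporter transcripts; activity fitted bidirectionally against DMSO.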

Test [12] in a line: ATG_M_19_CIS: Attagene CIS-FACTORIAL HepG2 Assay for M19 Transcription Factor (Internal Marker) (AID 2282939). As to conditions: HepG2 Attagene CIS-FACTORIAL M19 internal marker reporter; actives raise or lower the signal. In a few lines: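 Chemical-treated HepG2 (24 h) with MRTU constructs; reporter transcripts detected by fluorescent RT-PCR fragment analysis on capillary electrophoresis. Internal background marker, DMSO as baseline.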

Test [13] can be described thus: ATG_ERE_CIS: Attagene CIS-FACTORIAL HepG2 Assay for Estrogen Response Element (ERE) (AID 2282940). The following applies: HepG2 ERE cis-reporter, Attagene RNA transcript; actives raise or lower the signal. In a few lines: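 Human liver cells (HepG2) bearing transiently transfected, promoter-regulated reporter units were exposed 24 h. Reporter mRNA induction was detected by capillary electrophoresis of labelled RT-PCR products and fitted bidirectionally to DMSO.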

Test [14] is described as follows: ATG_Ets_CIS: Attagene CIS-FACTORIAL HepG2 Assay for human Erythroblast Transformation Specific (ETS) (AID 2282941). The following applies: HepG2 ETS cis-reporter transcription, actives raise or lower the signal. The essentials:
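RT-PCR/capillary electrophoresis fluorescence read-out of reporter mRNA; HepG2 transient multi-reporter transfection; 24 h compound exposure; gain or loss of signal fitted bidirectionally relative to DMSO.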

The target in test [15] is Hepatocyte nuclear factor 3-beta (Homo sapiens) (UniProt Q9Y261). As to the kind of experiment: ATG_FoxA2_CIS: Attagene CIS-FACTORIAL HepG2 Assay for human Forkhead box A2 (FOXA2) (AID 2282942). The following applies: HepG2 cis-reporter transcription factor activity, 24 h; actives raise or lower the signal. In a few lines:
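Transient MRTU transfection of HepG2 liver cells; 24 h treatment; total RNA → oligo(dT) RT → PCR → FAM primer extension → HpaI cut → CE. Bidirectional fit vs DMSO.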

The nature of test [16]: ATG_FoxO_CIS: Attagene CIS-FACTORIAL HepG2 Assay for human Forkhead box O (FoxO) (AID 2282943). As to conditions: HepG2 Attagene cis-reporter, FoxO element, mRNA; actives raise or lower the signal. In a few lines:
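HepG2 cells transiently transfected with cis-element-driven reporter units report endogenous FoxO activity. After 24 h chemical exposure, reporter mRNA quantified by RT-PCR, fluorescent labeling, HpaI digestion and capillary electrophoresis; bidirectional fit versus DMSO.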

Test [17] can be described thus: ATG_GATA_CIS: Attagene CIS-FACTORIAL HepG2 Assay for human GATA Binding Protein (AID 2282944). As to conditions: HepG2 GATA cis-element reporter, Attagene multiplex mRNA; actives raise or lower the signal. The essentials: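 Transfected cis-reporter HepG2 cells were treated with chemicals for 24 hours. Total RNA was then converted to cDNA, amplified with reporter-specific primers and analysed by fluorescent capillary electrophoresis, using DMSO-treated wells as baseline.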

Test [18] can be described thus: ATG_GLI_CIS: Attagene CIS-FACTORIAL HepG2 Assay for human Zinc Finger Protein GLI1 (AID 2282945). As to conditions: HepG2, Attagene cis-factorial reporter mRNA, GLI element; actives raise or lower the signal. The essentials:
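Transiently transfected HepG2 cells report endogenous transcription factor activity via cis-element-driven reporter units. After 24 h compound exposure, reporter mRNA was measured by RT-PCR with capillary electrophoresis; bidirectional fitting against DMSO baseline.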

Test [19] addresses CCAAT/enhancer-binding protein beta (Homo sapiens) (UniProt P17676). As to the kind of experiment: ATG_C_EBP_CIS: Attagene CIS-FACTORIAL HepG2 Assay for human CCAAT/Enhancer Binding Protein (C/EBP) beta (AID 2282927). As to conditions: HepG2 Attagene cis-factorial transcription factor reporter; actives raise or lower the signal. The essentials: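 HepG2 transiently transfected with multiplexed reporter units under cis-regulatory promoters reporting endogenous C/EBPb activity. After 24 h exposure, reporter mRNA assayed by RT-PCR, fluorescent labelling, HpaI digestion and capillary electrophoresis; bidirectional fitting versus DMSO.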

Test [20] concerns the target Transcription factor E2F1 (Homo sapiens) (UniProt Q01094). As to the kind of experiment: ATG_E2F_CIS: Attagene CIS-FACTORIAL HepG2 Assay for human E2F Transcription Factor 1 (AID 2282935). The following applies: HepG2 Attagene cis-reporter, E2F reporter RNA transcripts; actives raise or lower the signal. In a few lines:
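Transient MRTU transfection of HepG2; 24 h compound exposure; RNA → oligo(dT) RT → PCR → FAM label → HpaI cut → CE fluorescence. Gain/loss of signal fit against DMSO.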

Chain of Retinoic acid receptor alpha (Homo sapiens) (P10276 whole entry, looked up): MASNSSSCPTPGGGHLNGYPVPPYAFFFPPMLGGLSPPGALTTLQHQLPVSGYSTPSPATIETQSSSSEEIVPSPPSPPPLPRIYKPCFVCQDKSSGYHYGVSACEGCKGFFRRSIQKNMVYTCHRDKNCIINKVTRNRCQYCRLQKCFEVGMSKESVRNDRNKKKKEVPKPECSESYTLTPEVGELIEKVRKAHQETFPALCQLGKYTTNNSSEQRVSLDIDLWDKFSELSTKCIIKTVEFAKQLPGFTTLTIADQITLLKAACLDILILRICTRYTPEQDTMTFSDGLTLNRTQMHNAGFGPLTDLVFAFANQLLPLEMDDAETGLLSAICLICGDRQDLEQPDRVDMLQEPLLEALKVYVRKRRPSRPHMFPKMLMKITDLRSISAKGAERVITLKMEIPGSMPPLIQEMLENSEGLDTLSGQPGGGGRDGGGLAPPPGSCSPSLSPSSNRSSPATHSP
Chain of Hepatocyte nuclear factor 3-beta (Homo sapiens) (Q9Y261 whole entry, looked up): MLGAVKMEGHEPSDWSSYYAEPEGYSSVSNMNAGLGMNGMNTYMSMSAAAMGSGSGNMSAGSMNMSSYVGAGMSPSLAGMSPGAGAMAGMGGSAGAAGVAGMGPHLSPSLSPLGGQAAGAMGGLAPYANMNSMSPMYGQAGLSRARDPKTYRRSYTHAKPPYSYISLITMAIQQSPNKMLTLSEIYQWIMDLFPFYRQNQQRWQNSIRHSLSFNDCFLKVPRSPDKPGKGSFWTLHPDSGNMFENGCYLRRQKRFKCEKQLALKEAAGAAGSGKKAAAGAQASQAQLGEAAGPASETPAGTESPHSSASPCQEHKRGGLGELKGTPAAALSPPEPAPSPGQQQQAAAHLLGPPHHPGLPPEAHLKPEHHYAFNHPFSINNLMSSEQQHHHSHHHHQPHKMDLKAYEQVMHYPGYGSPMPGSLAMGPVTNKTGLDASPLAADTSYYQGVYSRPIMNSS
Chain of Aryl hydrocarbon receptor (Homo sapiens) (P35869 whole entry, looked up): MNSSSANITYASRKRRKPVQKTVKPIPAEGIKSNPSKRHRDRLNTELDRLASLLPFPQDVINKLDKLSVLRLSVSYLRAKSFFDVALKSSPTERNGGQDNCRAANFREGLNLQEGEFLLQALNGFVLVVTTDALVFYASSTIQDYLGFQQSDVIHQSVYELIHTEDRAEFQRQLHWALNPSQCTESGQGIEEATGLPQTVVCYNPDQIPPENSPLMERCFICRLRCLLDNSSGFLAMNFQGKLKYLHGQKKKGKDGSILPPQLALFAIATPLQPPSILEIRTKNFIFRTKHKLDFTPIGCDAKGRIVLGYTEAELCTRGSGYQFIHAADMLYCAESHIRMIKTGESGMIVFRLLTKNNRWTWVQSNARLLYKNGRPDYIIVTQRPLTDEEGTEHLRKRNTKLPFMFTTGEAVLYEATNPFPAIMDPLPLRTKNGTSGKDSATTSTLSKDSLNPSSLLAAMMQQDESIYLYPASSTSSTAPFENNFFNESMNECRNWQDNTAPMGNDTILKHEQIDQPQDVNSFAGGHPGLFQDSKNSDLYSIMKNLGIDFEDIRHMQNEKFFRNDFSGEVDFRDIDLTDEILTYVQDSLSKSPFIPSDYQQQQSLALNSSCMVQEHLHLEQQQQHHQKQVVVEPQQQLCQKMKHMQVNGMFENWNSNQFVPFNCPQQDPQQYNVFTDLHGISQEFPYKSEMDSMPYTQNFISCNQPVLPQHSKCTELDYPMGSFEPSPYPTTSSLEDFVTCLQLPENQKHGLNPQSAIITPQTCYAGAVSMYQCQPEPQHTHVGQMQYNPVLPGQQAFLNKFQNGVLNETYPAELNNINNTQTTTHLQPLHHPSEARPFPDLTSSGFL
Chain of CCAAT/enhancer-binding protein beta (Homo sapiens) (P17676 whole entry, looked up): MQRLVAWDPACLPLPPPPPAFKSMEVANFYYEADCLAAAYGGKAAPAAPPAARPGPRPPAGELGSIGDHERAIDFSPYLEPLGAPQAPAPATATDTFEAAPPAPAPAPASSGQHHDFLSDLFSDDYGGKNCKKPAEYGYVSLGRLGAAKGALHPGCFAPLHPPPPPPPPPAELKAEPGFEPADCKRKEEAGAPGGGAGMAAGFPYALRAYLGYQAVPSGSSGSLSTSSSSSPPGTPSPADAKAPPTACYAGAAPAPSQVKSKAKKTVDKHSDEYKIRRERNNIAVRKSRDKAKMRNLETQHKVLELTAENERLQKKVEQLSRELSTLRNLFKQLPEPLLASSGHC
Chain of Transcription factor E2F1 (Homo sapiens) (Q01094 whole entry, looked up): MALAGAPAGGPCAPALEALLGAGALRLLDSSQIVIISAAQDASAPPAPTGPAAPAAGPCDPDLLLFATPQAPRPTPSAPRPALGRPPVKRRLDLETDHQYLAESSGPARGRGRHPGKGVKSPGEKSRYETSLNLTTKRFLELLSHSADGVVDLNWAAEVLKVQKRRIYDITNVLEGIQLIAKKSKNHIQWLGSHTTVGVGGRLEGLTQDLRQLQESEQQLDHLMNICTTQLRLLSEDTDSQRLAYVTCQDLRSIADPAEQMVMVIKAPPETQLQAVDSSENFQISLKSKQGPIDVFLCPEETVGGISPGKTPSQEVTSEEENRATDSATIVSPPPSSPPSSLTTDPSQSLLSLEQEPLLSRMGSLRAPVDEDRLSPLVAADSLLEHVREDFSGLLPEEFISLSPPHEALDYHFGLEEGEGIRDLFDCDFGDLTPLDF

Turning to `Cc1cccc(O)c1C`, the result in [1], in test [2], in [3], in test [4], in test [5] and in test [6] was inactive. Also, the molecule was classed as inactive in [7], in test [8], in test [9], in test [10], in test [11] and in [12]. For the same molecule, the molecule was called inactive in test [14], in test [15], in [16], in test [17] and in [18]. The AC50 (as a rule, the concentration at which the activity in the assay is half-maximal) in test [13] is 59.3 µM (active) and 59.6 µM (active).
Consider `CCCCCCCCN(C)C`, for which the result in [1], in [19], in test [2], in test [3], in test [5] and in test [6] was inactive. The call in test [7], in [8], in [20], in test [9], in test [10] and in test [12] was inactive. Also, the molecule was classed as inactive in test [13], in test [14], in [15], in test [16], in test [17] and in test [18].
Take `OCc1c[nH]c2ccccc12`: the outcome in [1], in test [2], in test [3], in test [6], in test [7] and in test [8] was inactive. For the same molecule, the outcome in [9], in test [10], in [12], in test [14], in [15] and in test [16] was inactive. Besides, the result in [17] and in test [18] was inactive. Further, the AC50 was 25.1 µM (active) in test [2]; 69 µM (active) and 62.6 µM (active) and 49.8 µM (active) in [3]; 47.2 µM (active) [middle of 5 runs] in [5]; 48.6 µM (active) and 85.4 µM (active) and 50.3 µM (active) in [7]; 8.17 µM (active) [middle of 5 runs] in [13]; 1.72 µM (active) and 512 nM (active) and 1.85 µM (active) in test [15].
